An excerpt weighted towards active compounds, which were near 2.4% of everything screened.
ALOX15 inhib – inhibitors of human 15-lipoxygenase (ALOX15); purified 15hLO-1, xylenol orange hydroperoxide absorbance; Potency, µM (series often up to 57.1 µM), most hits filed as inhibitors; AID 887; 74,000 compounds, 1.4% hits; further: nearly all actives have a fitted effect of over 55% in size
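40 nM 15hLO-1 + cpd, 15 min RT; start w/ 50 uM AA (final), 6 min RT; stop/detect w/ 200 uM XO + 300 uM Fe(II) in 50 mM H2SO4, 30 min; A573/A405. Buffer 25 mM Hepes pH 7.5, 0.01% Triton X-100. No-enzyme wells as negative control.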
BRCT inh red – BRCT-phosphoprotein interaction inhibition (red fluorophore). P38398. BRCT-phosphopeptide binding, red fluorescence polarization. Potency, µM (titrated, usually from 76.9 µM), hits mostly inhibitors. 75,000 compounds, 0.03% hits
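Rhodamine-labelled pBACH1 10-mer (100 nM) bound to BRCT domain (100 nM) at pH 7.3; compounds incubated 12 min room temperature, polarization read. Free peptide defines full inhibition; unlabelled decapeptide titrated as control.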
TsaE inh – YjeE (TsaE) inhibition, E. coli; purified YjeE enzyme, qHTS inhibition assay; Potency, µM; 71,000 compounds, 0.05% hits; AID 605
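Purified YjeE (10 uM) with BODIPY Texas Red-labeled ADP probe (2 uM); compounds pin-transferred, 15 min at room temperature. Binding inhibition read as decreased fluorescence polarization; ADP titration as control.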
BRCT PPI green – blocks human BRCA1 BRCT binding to phosphopeptide, green readout | BRCA1 BRCT-phosphopeptide binding, green fluorescence polarization | AID 875 | Potency, µM (highest dose often 76.9 µM), hits mostly inhibitors | 75,000 compounds, 0.05% hits | P38398
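Fluorescence polarization: His-tagged BRCT (~35 kDa BRCA1 C-terminus, 250 nM) bound to 100 nM fluorescein-labeled phosphorylated 10-aa BACH1 peptide, pH 7.3 phosphate buffer with DTT and Tween 20. Compounds incubated 12 min at room temperature; inhibition read as lowered polarization.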
ERK AVP block – vasopressin-driven ERK pathway inhibition; HEK293-V1b, vasopressin-stimulated pERK AlphaScreen; Potency, µM (series often up to 57.5 µM), usual class: inhibitors; 72,000 compounds, 0.99% hits; AID 995; further: nearly all actives have a fitted effect of over 55% in size
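Overnight-seeded V1b-HEK293 cells in 1% FBS got compound, then vasopressin (25 nM final, 5 min, 37C), then lysis buffer. AlphaScreen detection of phospho-ERK; activity normalized to basal and full-stimulation controls.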
Pol III holo inh – DNA polymerase III holoenzyme inhibition. Potency, µM (top dose mostly 57.1 µM). AID 603. reconstituted DNA polymerase III holoenzyme replication, biochemical. 71,000 compounds, 0.25% hits
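Reconstituted *E. coli* holoenzyme (0.35 nM Pol III, 1 nM beta, 154 nM SSB, 2 nM primase) was preincubated with compound for 15 min at RT. Synthesis on 1.4 nM ssM13Gori ran 35 min, then was stopped with PicoGreen/EDTA and read as dsDNA fluorescence.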
Each line names hits and unclear results; the compound was inactive in the other large screens; ! = not confirmed by another sample. The call rests on the fitted dose curve; in most records, active means well fitted curve in the direction sought with a large enough effect; inconclusive means small, poorly fitted or top-dose-only effect, or another doubt; inactive means no such curve, though single readings can be large; an effect the other way counts as inactive or inconclusive.

CCN1CCCC1CNC(=O)c1cc2c(C)nc3ccccc3c2o1 (centres undefined)	none
CCOC(=O)c1c(NC(=O)CSc2nc3cccnc3n2C)sc(C(C)=O)c1C	none
CCN(CC)C(=O)Oc1ccc2c(=O)c(-c3ccc(OC)cc3)c(C)oc2c1	ERK AVP block 32µM
CCCn1c(C)nc2c(N(CCN(C)C)Cc3ccccc3)nc(C)nc21	ALOX15 inhib 16µM, ERK AVP block inconclusive
O=c1cc(-c2cc(O)c(O)c(O)c2)oc2cc(O)cc(O)c12	ALOX15 inhib 2.5µM (no result: TsaE inh, Pol III holo inh)
CN(C)C(=O)C1CCN(Cc2c[nH]c3ccccc23)CC1	none
O=C(Cc1ccccc1)N1CCC(c2nc(-c3ccc(F)cc3)no2)CC1	ALOX15 inhib inconclusive, ERK AVP block 20µM
Cc1cccc(CNc2ccnc(-c3ccccc3CN(C)C)n2)c1	none
Cc1nc(N2CCOCC2)c2nc(-c3ccccc3)n(CCN(C)C)c2n1	ALOX15 inhib 13µM
NC(=O)C1(N2CCCCC2)CCN(c2nc(-c3ccccc3)cs2)CC1	none
CCOC(=O)N1CCN(C(=O)COc2ccc(S(=O)(=O)NC(C)C)cc2)CC1	none
O=C1C2=C(Nc3cc([N+](=O)[O-])ccc3N2)O[C@@H]1c1c[nH]c2ccc(COc3ccccc3)cc12	none
COc1ccc(Oc2ncc3nc(-c4cn(C)c5ccccc45)c(=O)n(C)c3n2)cc1	none
Cc1nc(NCc2ccccc2)c2nc(-c3ccccc3)n(CC(C)(C)CN(C)C)c2n1	ALOX15 inhib 4µM
CSc1nnc(-c2ccco2)c(-c2ccco2)n1	ALOX15 inhib 2µM, Pol III holo inh inconclusive
CCn1c(SCc2nc3ccccc3c(=O)[nH]2)nc2ccccc2c1=O	TsaE inh inconclusive, ERK AVP block 7.9µM
CCOc1ccc(C(=O)NCCC(=O)NCCCC(=O)O)cc1	none
Cn1cccc1Cc1nnc(SCC(=O)Nc2ccccc2F)n1CCc1ccccc1	ALOX15 inhib 16µM, ERK AVP block inconclusive
C[C@H](O/N=C1/[C@H]2O[C@@H]2[C@@H](O)[C@H]2[C@H]1CCn1c(=O)n(-c3ccccc3)c(=O)n12)c1cn([C@H](CO)Cc2ccccc2)nn1	none (no result: TsaE inh, Pol III holo inh)
Cc1c(C)n(C)c2ccc(C(=O)NCc3cccs3)cc12	ALOX15 inhib 10µM, TsaE inh inconclusive, ERK AVP block 13µM
Cn1cccc1-c1nc2ccc(NC(=O)c3cccs3)cc2[nH]1	ERK AVP block 20µM
CC1=C(C(=O)Nc2ccccc2)C(c2ccco2)C(C#N)=C(SCc2ccccc2)N1 (centres undefined)	ALOX15 inhib inconclusive
Nc1nnc(N2CCc3ccccc32)s1	ERK AVP block 16µM
CN[C@@H](c1ccncc1)[C@@H](NC)c1ccncc1	none
CCCc1nc(SCC(=O)N2CCC(Cc3ccccc3)CC2)c2c(=O)n(C)c(=O)n(C)c2n1	none (no result: ERK AVP block)
O=C(/C=C\c1ccccc1)c1ccccc1O	none (no result: TsaE inh, Pol III holo inh)
COc1ccc(S(=O)(=O)n2nc(-c3cc(OC)c(OC)c(OC)c3)cc2N)cc1OC	none
O=C(CCCN1C(=O)c2ccccc2C1=O)N1CCN(c2ccccn2)CC1	none
C[C@@H](CCCCC(=O)Nc1ccc(C(F)(F)F)cc1)NCCc1cnc[nH]1	none
Cc1nc(NCCO)c2nc(-c3ccccc3)n(CCN(C)C)c2n1	ALOX15 inhib 32µM
Cc1ccsc1C1NC(=O)c2c(sc3c2CCN(C)C3)N1 (centres undefined)	ALOX15 inhib inconclusive, ERK AVP block inconclusive
Nc1ccc2oc(=O)c3ccccc3c2c1	ERK AVP block 10µM
N#CCSc1nc2cc(C(=O)N3CCCC3)ccc2c(=O)n1Cc1ccccc1	ERK AVP block inconclusive
CC1=C(C(=O)OCC2CCCO2)C(c2ccccc2OC(C)C)C2=C(CC(c3ccco3)CC2=O)N1 (centres undefined)	ALOX15 inhib 32µM
CC(=O)OCC(=O)[C@@]1(O)CCC2C3CC(C)C4=CC(=O)C=CC4(C)C3C(O)CC21C (some centres undefined)	none (no result: TsaE inh, Pol III holo inh)
CCOc1ccc2noc3c2c1C(=O)c1ccccc1-3	BRCT PPI green 4µM
O=C1OCC2=C1C(c1ccc3c(c1)OCO3)Sc1ccccc1N2 (centres undefined)	ERK AVP block 20µM
N#CC1=C(N)Oc2n[nH]c(-c3ccccc3)c2C1c1ccncc1 (centres undefined)	none
COc1ccc(Br)cc1C1CC(=O)N2CN(Cc3ccccc3)CSC2=C1C#N (centres undefined)	ALOX15 inhib 2.5µM
COc1cccc2[nH]c3c(N4CCCCC4)ncnc3c12	ERK AVP block 20µM
O=S(=O)(c1ccc(F)cc1)N1CCC(N2CCN(c3ccccc3)CC2)CC1	none
Cn1nccc1C(=O)OCC(=O)Nc1nc(-c2ccccc2)cs1	ERK AVP block 20µM
Cc1nc2ccccc2c2oc(C(=O)NCC3COc4ccccc4O3)cc12 (centres undefined)	ERK AVP block 10µM
CC(C)(C)c1ccc(/C=C/C(=O)Nc2ccc3c(c2)OCCO3)cc1	ERK AVP block inconclusive (no result: TsaE inh, Pol III holo inh)
COc1ccccc1N1CSC2=C(C#N)C(c3ccc(SC)cc3)CC(=O)N2C1 (centres undefined)	ALOX15 inhib 3.2µM
COc1ccc(C(O)c2nccn2Cc2ccccc2)cc1 (centres undefined)	none
O=C(c1cccc(F)c1)N1CCC[C@@]2(CCN(c3ccncc3)C2)C1	none
O=C(Nc1ccccc1)N1CC2(CCN(C(=O)c3cccc(F)c3)CC2)C1	none
O=C(c1cc2nc(-c3ccco3)cc(C(F)(F)F)n2n1)N1CCCCCC1	ALOX15 inhib inconclusive
CCOC(=O)C(C(C)=O)c1c(Br)c(O)c(O)c2c(C(=O)c3ccc(C)cc3)coc12 (centres undefined)	ALOX15 inhib 2µM, ERK AVP block inconclusive
COc1cc(C2CC(=O)N3CN(c4ccccc4C)CSC3=C2C#N)cc(OC)c1OC (centres undefined)	ALOX15 inhib 4µM
COc1ccc(-c2nc(C#N)c(NC(C)c3ccccc3)o2)cc1OC (centres undefined)	ERK AVP block 16µM
COc1ccc(-c2csc(N3CCC(C(N)=O)(N4CCCCC4)CC3)n2)cc1	ERK AVP block 25µM
